Data from PubChem BioAssay.
Several values for one entry are separate records, joined by “and”; a condition that tells them apart may be missing. Equal values may be shown once. Some compounds were tested as several samples or in several runs, with calls that do not always agree. Activity calls are given as the source filed them.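 How the source made its calls, unless noted: active means normalized viability below 100% at a tested concentration; inactive means the rest.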

Assays:
[1] = sensitizers of A549 cells to miR-34 induction, primary screen, imaging, A549 dox-inducible miR-34, nuclei and caspase counts (AID 1347080;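 active means compounds whose cell count with miR-34 switched on is under 0.7 times the count with it off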); details: A549 miR-34 inducible, Hoechst nuclei count, 48 h
[2] = survival rescue of mitochondrial mutant cells in low glucose, primary screen, MELAS cybrids, Rieske KO mouse fibroblasts, CellTiter-Glo (AID 1508586;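 active means mean z-score across replicates of 1.96 or higher in either the MELAS or the Rieske mutant cell line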;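 further: z relative to plate mean and SD of compound and empty wells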)
[3] = ovarian cancer cell viability with rucaparib, profiling panel, oncology-focused library, rucaparib conditional (AID 1508598); details: patient-derived ovarian cancer cells, CellTiter-Glo viability, 144 h, stronger effect = lower value
[4] = stronger effect = lower value, cell number ratio, induced over uninduced
[5] = measured here: relative caspase fold change +Dox/-Dox
[6] = measured here: total cells with miR-34 induction, stronger effect = lower value
[7] = measured here: total cells without miR-34 induction
[8] = MELAS cybrid survival, CellTiter-Glo 48 h, stronger effect = higher value
[9] = Rieske KO mouse fibroblast survival, CellTiter-Glo 72 h
[10] = at 0.000305 µM, OCI-C5x cells, with rucaparib 10 µM, 100% = cells with rucaparib alone
[11] = at 0.000305 µM, OCI-C5x cells, without rucaparib
[12] = at 0.000305 µM, OCI-P5x cells, with rucaparib 20 µM, 100% = cells with rucaparib alone
[13] = at 0.000305 µM, OCI-P5x cells, without rucaparib
[14] = at 0.00122 µM, OCI-C5x cells, with rucaparib 10 µM, 100% = cells with rucaparib alone
[15] = at 0.00122 µM, OCI-C5x cells, without rucaparib
[16] = at 0.00122 µM, OCI-P5x cells, with rucaparib 20 µM, 100% = cells with rucaparib alone
[17] = at 0.00122 µM, OCI-P5x cells, without rucaparib
[18] = at 0.00488 µM, OCI-C5x cells, with rucaparib 10 µM, 100% = cells with rucaparib alone
[19] = at 0.00488 µM, OCI-C5x cells, without rucaparib
[20] = at 0.00488 µM, OCI-P5x cells, with rucaparib 20 µM, 100% = cells with rucaparib alone
[21] = at 0.00488 µM, OCI-P5x cells, without rucaparib
[22] = at 0.0195 µM, OCI-C5x cells, with rucaparib 10 µM, 100% = cells with rucaparib alone
[23] = at 0.0195 µM, OCI-C5x cells, without rucaparib
[24] = at 0.0195 µM, OCI-P5x cells, with rucaparib 20 µM, 100% = cells with rucaparib alone
[25] = at 0.0195 µM, OCI-P5x cells, without rucaparib
[26] = at 0.0781 µM, OCI-C5x cells, with rucaparib 10 µM, 100% = cells with rucaparib alone
[27] = at 0.0781 µM, OCI-C5x cells, without rucaparib
[28] = at 0.0781 µM, OCI-P5x cells, with rucaparib 20 µM, 100% = cells with rucaparib alone
[29] = at 0.0781 µM, OCI-P5x cells, without rucaparib
[30] = at 0.313 µM, OCI-C5x cells, with rucaparib 10 µM, 100% = cells with rucaparib alone
[31] = at 0.313 µM, OCI-C5x cells, without rucaparib
[32] = at 0.313 µM, OCI-P5x cells, with rucaparib 20 µM, 100% = cells with rucaparib alone
[33] = at 0.313 µM, OCI-P5x cells, without rucaparib
[34] = at 1.25 µM, OCI-C5x cells, with rucaparib 10 µM, 100% = cells with rucaparib alone
[35] = at 1.25 µM, OCI-C5x cells, without rucaparib
[36] = at 1.25 µM, OCI-P5x cells, with rucaparib 20 µM, 100% = cells with rucaparib alone
[37] = at 1.25 µM, OCI-P5x cells, without rucaparib
[38] = at 5 µM, OCI-C5x cells, with rucaparib 10 µM, 100% = cells with rucaparib alone
[39] = at 5 µM, OCI-C5x cells, without rucaparib
[40] = at 5 µM, OCI-P5x cells, with rucaparib 20 µM, 100% = cells with rucaparib alone
[41] = at 5 µM, OCI-P5x cells, without rucaparib

C=CS(=O)(=O)NC1CCN(C(=O)CNc2cc(I)c(Cl)cc2OC)CC1
inactive: fold change [1, 4] 1.09 | z-score [2, 8] 0.491 | viability [3, 10] 129% | viability [3, 11] 112% | viability [3, 13] 100% | viability [3, 14] 117% | viability [3, 15] 106% | viability [3, 16] 108% | viability [3, 17] 101% | viability [3, 18] 110% | viability [3, 19] 116% | viability [3, 20] 103% | viability [3, 21] 102% | viability [3, 22] 117% | viability [3, 23] 102% | viability [3, 24] 101% | viability [3, 26] 121% | viability [3, 27] 107% | viability [3, 28] 107% | viability [3, 30] 119% | viability [3, 34] 111% | viability [3, 35] 106% | viability [3, 38] 117% | viability [3, 39] 105%
0.391: fold change [1, 5]
active: viability [3, 12] 97.3% | viability [3, 25] 96.9% | viability [3, 29] 90.5% | viability [3, 31] 93.3% | viability [3, 32] 93.4% | viability [3, 33] 95.6% | viability [3, 36] 96.2% | viability [3, 37] 84.8% | viability [3, 40] 90.8% | viability [3, 41] 86%
1.48: z-score [2, 9]
4020: cell count [1, 7]
4400: cell count [1, 6]

[K+]
0.0929: z-score [2, 9]
inactive: fold change [1, 4] 0.939 | z-score [2, 8] 0.0668
8290: cell count [1, 7]
7790: cell count [1, 6]
0.429: fold change [1, 5]

CC1CC[C@H]2C(C)C(O)O[C@H]3O[C@@]4(C)CC[C@@H]1[C@]32OO4 (stereo not given in full)
0.102: z-score [2, 9]
inactive: fold change [1, 4] 0.953 | z-score [2, 8] -0.379
0.983: fold change [1, 5]
4770: cell count [1, 7]
4540: cell count [1, 6]

CCOC(=O)c1cnc2ccc(-c3cncc(NS(=O)(=O)c4ccccc4)c3)cn12
active: viability [3, 11] 99.1% | viability [3, 13] 99.9% | viability [3, 17] 95.7% | viability [3, 21] 94.6% | viability [3, 25] 94.3% | viability [3, 26] 91.1% | viability [3, 27] 74.3% | viability [3, 28] 88.7% | viability [3, 29] 48.1% | viability [3, 30] 69.7% | viability [3, 31] 46.2% | viability [3, 32] 66.1% | viability [3, 33] 23.4% | viability [3, 34] 52.2% | viability [3, 35] 37% | viability [3, 36] 46.2% | viability [3, 37] 13.9% | viability [3, 38] 4.93% | viability [3, 39] 22.5% | viability [3, 40] 14.6% | viability [3, 41] 8.51%
1650: cell count [1, 6]
0.323: fold change [1, 5]
inactive: fold change [1, 4] 0.888 | z-score [2, 8] 0.296 | viability [3, 10] 115% | viability [3, 12] 102% | viability [3, 14] 121% | viability [3, 15] 102% | viability [3, 16] 101% | viability [3, 18] 129% | viability [3, 19] 105% | viability [3, 20] 107% | viability [3, 22] 122% | viability [3, 23] 112% | viability [3, 24] 102%
0.8: z-score [2, 9]
1860: cell count [1, 7]

COc1cc(Br)c(Nc2nc(-c3c(C)nc4ncccn34)cs2)c(Br)c1
1740 and 1960: cell count [1, 7]
0.545 and -1.29: z-score [2, 9]
inactive: fold change [1, 4] 1.04 and 0.88 | viability [3, 10] 125% | viability [3, 11] 110% | viability [3, 14] 131% | viability [3, 15] 111% | viability [3, 18] 131% | viability [3, 19] 109% | viability [3, 20] 100% | viability [3, 22] 135% | viability [3, 23] 110% | viability [3, 24] 101% | viability [3, 25] 102% | viability [3, 26] 136% | viability [3, 27] 111% | viability [3, 28] 101% | viability [3, 30] 118% | viability [3, 31] 108% | viability [3, 32] 100% | viability [3, 33] 100% | viability [3, 34] 122% | viability [3, 35] 115% | viability [3, 38] 129% | viability [3, 39] 140%
active: viability [3, 12] 95.1% | viability [3, 13] 90.4% | viability [3, 16] 94.4% | viability [3, 17] 96.8% | viability [3, 21] 95.9% | viability [3, 29] 98.6% | viability [3, 36] 78.1% | viability [3, 37] 97.5% | viability [3, 40] 30.8% | viability [3, 41] 19%
0.552 and 0.466: fold change [1, 5]
2.29 (active) and 1.89 (inactive): z-score [2, 8]
1800 and 1730: cell count [1, 6]

Cc1cc([N+](=O)[O-])ccc1NS(=O)(=O)c1cc(Cl)ccc1Cl
3730: cell count [1, 7]
active: viability [3, 12] 74.5% | viability [3, 13] 83.8% | viability [3, 16] 65.9% | viability [3, 17] 73.5% | viability [3, 20] 62.7% | viability [3, 21] 74.6% | viability [3, 24] 65.1% | viability [3, 25] 76.4% | viability [3, 28] 99.2% | viability [3, 33] 99.3% | viability [3, 36] 96.3% | viability [3, 37] 89.4% | viability [3, 38] 99.8% | viability [3, 39] 87% | viability [3, 40] 91.1% | viability [3, 41] 70.2%
0.518: fold change [1, 5]
-3.52: z-score [2, 9]
inactive: fold change [1, 4] 0.984 | z-score [2, 8] -0.622 | viability [3, 10] 116% | viability [3, 11] 110% | viability [3, 14] 122% | viability [3, 15] 118% | viability [3, 18] 120% | viability [3, 19] 111% | viability [3, 22] 118% | viability [3, 23] 110% | viability [3, 26] 122% | viability [3, 27] 121% | viability [3, 29] 101% | viability [3, 30] 109% | viability [3, 31] 115% | viability [3, 32] 101% | viability [3, 34] 102% | viability [3, 35] 123%
3670: cell count [1, 6]

O=C1NC(=O)C(=Cc2ccc3c(c2)OC(F)(F)O3)S1
inactive: fold change [1, 4] 0.912 | z-score [2, 8] -0.318
9790: cell count [1, 7]
-0.248: z-score [2, 9]
8930: cell count [1, 6]
0.633: fold change [1, 5]
